We go through 13 compounds from PubChem BioAssay (NCATS).

Records with an inconclusive call do not appear. Values without a mark were called inactive. Calls follow the shape of the full dose curve. Bounds are passed on as bounds.
Potency is read from the fitted curve at half-maximal effect.

The assay is described as follows: Cell Viability - SK-N-SH (AID 435).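 Also: compound exposure lasted 40 h at 37 °C.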 The following applies: SK-N-SH neuroblastoma cell viability qHTS. The text has this:
NIH Chemical Genomics Center [NCGC]
NIH Molecular Libraries Screening Centers Network [MLSCN]
National Institutes of Environmental Health Sciences [NIEHS]
National Toxicology Program [NTP]
We have developed a 1536-well cell-based assay for quantitative high throughput screening (qHTS) against a number of cell lines to determine in vitro cytotoxicity of small molecules. This particular assay uses the SK-N-SH cell line which is derived from human neuroblastoma.
NCGC Assay Protocol Summary:
The CellTiter-Glo luminescent cell viability assay (Promega) is a homogeneous method to measure the number of viable cells in culture. The end point readout of this assay is based on quantitation of intracellular ATP, an indicator of metabolic activity, using the luciferase reaction. Luciferase catalyzes the oxidation of beetle Luciferin to oxyluciferin and light in the presence of ATP. The luminescent signal is proportional to amount of ATP present.
Using the CellTiter-Glo luminescent cell viability assay, the amount of cellular ATP was measured in the SK-N-SH cell line with complete culture medium following compound treatment for 40 hours. The assay was performed in opaque white Kalypsys 1536-well plates. In the screen, tamoxifen and doxorubicin were used as positive controls. Library compounds were measured for their ability to cause acute toxicity in the cell line, as reflected by a decrease in intracellular ATP levels, in a concentration-dependent manner. Data were normalized to the controls for basal activity (DMSO only) and 100% inhibition (100 uM tamoxifen). AC50 values were determined from concentration-response data modeled with the standard Hill equation.
qHTS protocol fo CellTiter Glo SK-N-SH cellular assay
[Step] [Parameter] [Value] [Description]
1. Reagent; 5 uL; 1500 SK-N-SH cells/well
2. Time; 5 hr; 37 °C incubation
4. Controls; 23 nL; Tamoxifen 0.34 uM to 100 uM & Doxorubicin 0.02 nM to 100 uM
5. Time; 40 hr; 37 °C incubation
6. Reagent; 5 uL; CellTiter Glo reagent
7. Time; 20 min; Room Temperature
8. Detection; Luminescence; Viewlux plate reader
Keywords: cell viability, cytotoxicity, SK-N-SH cell line, luminescence, NTPHTS, NTPHTS_NCGC, NIEHS, EPA, DSSTox, MLSMR, MLSCN, NIH Roadmap, qHTS, NCGC
For the compound `COc1cc([C@H]2Oc3cc([C@H]4Oc5cc(O)cc(O)c5C(=O)[C@@H]4O)ccc3O[C@@H]2CO)ccc1O`, the Potency was over 92 µM.
Turning to `COc1ccc(C(Cl)=C(c2ccc(OC)cc2)c2ccc(OC)cc2)cc1`, the Potency is over 92 µM.
Consider `OC[C@H]1O[C@@H]2O[C@H]3[C@H](O)[C@@H](O)[C@@H](O[C@H]4[C@H](O)[C@@H](O)[C@@H](O[C@H]5[C@H](O)[C@@H](O)[C@@H](O[C@H]6[C@H](O)[C@@H](O)[C@@H](O[C@H]7[C@H](O)[C@@H](O)[C@@H](O[C@H]8[C@H](O)[C@@H](O)[C@@H](O[C@H]1[C@H](O)[C@H]2O)O[C@@H]8CO)O[C@@H]7CO)O[C@@H]6CO)O[C@@H]5CO)O[C@@H]4CO)O[C@@H]3CO`, for which the Potency was over 92 µM.
The figure for `NCCNc1cccc2ccccc12` is over 92 µM; for `C/C=C/c1ccc(O)c(OC)c1` it is over 92 µM.
The result for `CCCN(CCC)S(=O)(=O)c1ccc(C(=O)O)cc1` reads over 92 µM; that for `O=C(O)c1ccc(S(=O)(=O)N(Cl)Cl)cc1`, over 92 µM.
As to `CCCCC(CC)COC(=O)c1ccc(N(C)C)cc1` (stereo not drawn), the Potency was over 92 µM.
The result for `CCOc1ccc(NC(C)=O)cc1` reads over 92 µM; that for `NC(=O)c1ccccc1O`, over 92 µM; that for `C=C[C@H]1CN2CC[C@H]1C[C@@H]2[C@@H](O)c1ccnc2ccc(OC)cc12`, over 92 µM.
The result for `CCOc1ccccc1C(N)=O` reads over 92 µM; that for `COc1ccc(C(=O)c2ccccc2)c(O)c1`, over 92 µM.
